Compounds without any hit were thinned out: in the full panel of roughly 83,000, 20% have a hit.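 Single-dose data. Exposure time 48 hours. Values below 10 considered active.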 Values without a mark were called inactive. Calls of active or inactive are those of the source.
Columns and labels:
Test in all cases: NCI-60 one-dose screen, 48 h (100 = growth as untreated, 0 = no growth, -100 = all killed)
Settings in all cases: 10 µM unless noted
[1] = tested on: NCI-H23 lung
[2] = tested on: NCI-H226 lung
[3] = tested on: NCI-H322M lung
[4] = tested on: HOP-62 NSCLC
[5] = tested on: NCI-H460 lung
[6] = tested on: HOP-92 NSCLC
[7] = tested on: NCI-H522 lung
[8] = tested on: A549/ATCC NSCLC
[9] = tested on: 786-0 renal
[10] = tested on: COLO 205 colon

SMILES: COc1ccc(C(=O)N2NC(=O)/C(=C/c3ccc(Br)cc3)N=C2c2ccccc2)cc1
- growth [1]: 93.8%
- growth [2]: 95.1%
- growth [3]: 90.6%
- growth [4]: 46.6%
- growth [5]: 96.9%
- growth [6]: 64.4%
- growth [7]: 85.3%
- growth [8]: 87.6%
- growth [9]: 90.4%
- growth [10]: 105%

SMILES: O=c1ccn(C2CC(O)C(O)C(CO)O2)c(=O)[nH]1 (stereo not given)
- growth [1]: 110%
- growth [2]: 142%
- growth [3]: 131%
- growth [4]: 107%
- growth [5]: 124%
- growth [6]: 121%
- growth [7]: 148%
- growth [8]: 118%
- growth [9]: 109%
- growth [10]: 113%

SMILES: N#Cc1c(-c2ccccc2)cc(-c2ccccc2)n(CC(=O)NO)c1=O
- growth [1]: 53.1%
- growth [2]: 38.9%
- growth [3]: 81.2%
- growth [4]: 71.2%
- growth [5]: 83%
- growth [6]: 32%
- growth [7]: -70.9% (active)
- growth [8]: 54.4%
- growth [9]: 63.7%
- growth [10]: 58.6%

SMILES: CCN(CC)CCC(CNc1ccnc2cc(Cl)ccc12)c1ccccc1 (stereo not given)
- growth [1]: 80.3%
- growth [2]: 63%
- growth [3]: 93.7%
- growth [4]: 78.4%
- growth [5]: 67.7%
- growth [6]: 21.1%
- growth [7]: 18%
- growth [8]: 70.4%
- growth [9]: 69.8%
- growth [10]: -39% (active)

SMILES: O=C(O)c1nc(-c2ccccc2)oc1N1CCOCC1
- growth [1]: 98%
- growth [2]: 103%
- growth [3]: 91.8%
- growth [4]: 97%
- growth [5]: 102%
- growth [6]: 84.6%
- growth [7]: 95.9%
- growth [8]: 100%
- growth [9]: 97.5%
- growth [10]: 102%

SMILES: COc1ccc2c(c1)[nH]c(=O)c1c3cc(OC)ccc3cn21
- growth [1]: 41.4%
- growth [2]: 30.1%
- growth [3]: 33.6%
- growth [4]: 20%
- growth [5]: -33% (active)
- growth [6]: 45.1%
- growth [7]: 13%
- growth [8]: -2.59% (active)
- growth [9]: 28.7%
- growth [10]: -14.1% (active)

SMILES: Cc1cc(N/N=C/c2nc(-c3ccccc3)oc2C)c2cc(Cl)ccc2n1
- growth [1]: -19.6% (active)
- growth [2]: 81.4%
- growth [3]: -54.8% (active)
- growth [4]: 10.5%
- growth [5]: -78.3% (active)
- growth [6]: -61.9% (active)
- growth [7]: -59.4% (active)
- growth [8]: -76.8% (active)
- growth [9]: -83.1% (active)
- growth [10]: -71.9% (active)

SMILES: C/C(=N/NC(=S)Nc1ccccc1)c1nc2ccc(Cl)cc2[nH]1
- growth [1]: -45.3% (active)
- growth [2]: -42.4% (active)
- growth [3]: -40.4% (active)
- growth [4]: -97.1% (active)
- growth [5]: -66.6% (active)
- growth [6]: -68.8% (active)
- growth [7]: -93.4% (active)
- growth [8]: -10.9% (active)
- growth [9]: -47.6% (active)
- growth [10]: -89.3% (active)

SMILES: O=C1/C(=C/c2ccccc2)CN(C(=O)CCN2CCC(=NO)CC2)C/C1=C\c1ccccc1
- growth [1]: 1.59% (active)
- growth [2]: 104%
- growth [3]: 34%
- growth [4]: 49.9%
- growth [5]: -32.2% (active)
- growth [6]: 77.6%
- growth [7]: -61.4% (active)
- growth [8]: 71.3%
- growth [9]: -25.8% (active)
- growth [10]: -46.8% (active)

SMILES: CN1C=CN(Cc2ccc(-c3ccccn3)nc2)[CH-]1.CN1C=CN(Cc2ccc(-c3ccccn3)nc2)[CH-]1.[Au+3]
- growth [1]: 36.3%
- growth [2]: 66.7%
- growth [3]: -3% (active)
- growth [4]: 61.6%
- growth [5]: 21.3%
- growth [6]: 66.6%
- growth [7]: 34.2%
- growth [8]: 45.2%
- growth [9]: 52.8%
- growth [10]: 28.4%

SMILES: CCCCC(CC)OC(=O)C(Br)CC (stereo not given)
- growth [1]: 92.7%
- growth [2]: 108%
- growth [3]: 101%
- growth [4]: 111%
- growth [5]: 109%
- growth [6]: 95.8%
- growth [7]: 103%
- growth [8]: 103%
- growth [9]: 98.4%
- growth [10]: 111%

SMILES: CC1CCC(C)N(C)C1 (stereo not given)
- growth [1]: 104%
- growth [2]: 101%
- growth [3]: 100%
- growth [4]: 107%
- growth [5]: 109%
- growth [6]: 84.4%
- growth [7]: 104%
- growth [8]: 103%
- growth [9]: 94.4%
- growth [10]: 110%

SMILES: Cc1ccc(S(=O)(=O)NC(=O)n2cc(-c3ccncc3)c(-c3ccc(Cl)c(O)c3)n2)cc1
- growth [1]: 108%
- growth [2]: 98.6%
- growth [3]: 111%
- growth [4]: 116%
- growth [5]: 111%
- growth [6]: 99%
- growth [7]: 91.3%
- growth [8]: 99.6%
- growth [9]: 95.4%
- growth [10]: 113%

SMILES: O=C(N/N=C/C=C\c1ccccc1)C(=O)N/N=C/C=C/c1ccccc1
- growth [1]: 103%
- growth [2]: 111%
- growth [3]: 123%
- growth [4]: 107%
- growth [5]: 117%
- growth [6]: 115%
- growth [7]: 124%
- growth [8]: 109%
- growth [9]: 104%
- growth [10]: 122%
